In PubChem BioAssay (EPA / NIEHS):
Active and inactive are the calls of the source. The calls were made as follows: active = hit-call score of the fitted dose curve at least 0.9, where 1 is the maximum; inactive = score below 0.9.

Assays:
Conditions in all cases: mRNA level, 48 h; actives raise or lower the signal
CYP4A11 (gene 1579) = experiment: LTEA_HepaRG_CYP4A11: Life Technologies and Expression Analysis (LTEA) Assay for CYP4A11 using HepaRG (AID 2283486)
Outline: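 Readout is CYP4A11 transcript level by qRT-PCR, normalized to three housekeeping genes and fitted bidirectionally against 0.5% DMSO. Human HepaRG cells were treated 48 h, in duplicate, with an 8-point half-log series topping at 100 uM.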

[1] = read-out: Cytochrome P450 3A4 (Homo sapiens) (UniProt P08684); experiment: LTEA_HepaRG_CYP3A4: Life Technologies and Expression Analysis (LTEA) Assay for CYP3A4 using HepaRG (AID 2283487)
Outline: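 Differentiated HepaRG cells in serum-free induction medium exposed in duplicate for 48 h to 8 half-log concentrations up to 100 uM in 0.5% DMSO. CYP3A4 mRNA measured by qRT-PCR normalized to ACTB, GAPDH and POLR2A; bidirectional fit versus DMSO.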

[2] = read-out: DNA damage-inducible transcript 3 (DDIT3), DDIT3 (gene 1649); experiment: LTEA_HepaRG_DDIT3: Life Technologies and Expression Analysis (LTEA) Assay for DNA damage-inducible transcript 3 (DDIT3) using HepaRG (AID 2283488)
Outline: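 HepaRG cells, 48 h after plating, exposed 48 h in serum-free induction medium to 8 half-log concentrations up to 100 uM in 0.5% DMSO, in duplicate. DDIT3 mRNA measured by TaqMan qRT-PCR, normalized to ACTB, GAPDH and POLR2A. Fitted bidirectionally against DMSO.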

[3] = read-out: Pro-epidermal growth factor (Homo sapiens) (UniProt P01133); experiment: LTEA_HepaRG_EGF: Life Technologies and Expression Analysis (LTEA) Assay for Epidermal growth factor (EGF) using HepaRG (AID 2283489)
Outline: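 EGF transcript measured by Fluidigm TaqMan qRT-PCR with three housekeeping genes for normalization, 48 h after dosing HepaRG cultures in duplicate (top 100 uM, half-log steps, 0.5% DMSO vehicle). Gain or loss relative to DMSO fitted.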

[4] = read-out: Early growth response protein 1 (EGR1) transcription factor, EGR1 (gene 1958); experiment: LTEA_HepaRG_EGR1: Life Technologies and Expression Analysis (LTEA) Assay for Early growth response protein 1 (EGR1) transcription factor using HepaRG (AID 2283490)
Outline: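 Differentiated human HepaRG cells in serum-free induction medium were exposed in duplicate for 48 h to eight concentrations (top 100 uM, half-log steps) in 0.5% DMSO. EGR1 mRNA was quantified by qRT-PCR, normalized to ACTB, GAPDH and POLR2A, and fitted bidirectionally versus DMSO.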

[5] = read-out: Ezrin (EZR), EZR (gene 7430); experiment: LTEA_HepaRG_EZR: Life Technologies and Expression Analysis (LTEA) Assay for Ezrin (EZR) using HepaRG (AID 2283491)
Outline: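 Differentiated human HepaRG cells, 48 h after plating, were exposed in serum-free induction medium for 48 hours to eight half-log concentrations up to 100 uM in 0.5% DMSO. EZR mRNA was measured by TaqMan qRT-PCR, normalized to ACTB, GAPDH and POLR2A, and fitted bidirectionally against DMSO.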

[6] = read-out: Cytochrome P450 3A7 (Homo sapiens) (UniProt P24462); experiment: LTEA_HepaRG_CYP3A7: Life Technologies and Expression Analysis (LTEA) Assay for CYP3A7 using HepaRG (AID 2283492)
Outline: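 CYP3A7 transcript measured by qRT-PCR (ACTB, GAPDH, POLR2A normalization) after 48 h chemical exposure of HepaRG cells in duplicate. Eight half-log concentrations, maximum 100 uM, 0.5% DMSO vehicle; bidirectional curve fitting against DMSO baseline.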

CYP3A5 (gene 1577) = experiment: LTEA_HepaRG_CYP3A5: Life Technologies and Expression Analysis (LTEA) Assay for CYP3A5 using HepaRG (AID 2283493)
Outline: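 HepaRG cells, plated 48 h then in serum-free induction medium, dosed in duplicate for 48 h with eight half-log concentrations up to 100 uM in 0.5% DMSO. Gene mRNA by Fluidigm TaqMan qRT-PCR, normalized to ACTB, GAPDH, POLR2A.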

[7] = read-out: Fatty Acid-Binding Protein 1 (FABP1), FABP1 (gene 2168); experiment: LTEA_HepaRG_FABP1: Life Technologies and Expression Analysis (LTEA) Assay for Fatty Acid-Binding Protein 1 (FABP1) using HepaRG (AID 2283494)
Outline: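 Differentiated human HepaRG cells were exposed in duplicate for 48 h in serum-free induction medium to 8-point half-log concentration series topping at 100 uM in 0.5% DMSO. FABP1 mRNA measured by TaqMan qRT-PCR, normalized to ACTB/GAPDH/POLR2A; bidirectional fit versus DMSO.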

[8] = read-out: Cytochrome P450 4A22 (Homo sapiens) (UniProt Q5TCH4); experiment: LTEA_HepaRG_CYP4A22: Life Technologies and Expression Analysis (LTEA) Assay for Cytochrome P450 4A22 (CYP4A22) using HepaRG (AID 2283495)
Outline: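 Gene expression measured by qRT-PCR against three housekeeping genes (ACTB, GAPDH, POLR2A), with gain or loss fitted relative to 0.5% DMSO vehicle. HepaRG cultures received 48 h chemical treatment, top concentration 100 uM, half-log steps, duplicate wells.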

[9] = read-out: Cytochrome P450 7A1 (Homo sapiens) (UniProt P22680); experiment: LTEA_HepaRG_CYP7A1: Life Technologies and Expression Analysis (LTEA) Assay for Cytochrome P450 7A1 (CYP7A1) using HepaRG (AID 2283496)
Outline: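 HepaRG cells plated 48 h, then switched to serum-free induction medium and exposed in duplicate for 48 h to 8-point half-log series from 100 uM in 0.5% DMSO. CYP7A1 mRNA by qRT-PCR (TaqMan), normalized to ACTB/GAPDH/POLR2A; bidirectional fit versus DMSO.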

[10] = read-out: Glutathione S-Transferase (GSTA2), GSTA2 (gene 2939); experiment: LTEA_HepaRG_GSTA2: Life Technologies and Expression Analysis (LTEA) Assay for Glutathione S-Transferase (GSTA2) using HepaRG (AID 2283497)
Outline: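 Human HepaRG cells, plated 48 h, then exposed in serum-free induction medium for 48 h to eight half-log concentrations up to 100 uM in 0.5% DMSO, duplicate. GSTA2 mRNA by qRT-PCR, normalized to ACTB/GAPDH/POLR2A; bidirectional fit versus DMSO.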

[11] = read-out: Glutamate-cysteine ligase catalytic (GCLC), GCLC (gene 2729); experiment: LTEA_HepaRG_GCLC: Life Technologies and Expression Analysis (LTEA) Assay for Glutamate-cysteine ligase catalytic (GCLC) using HepaRG (AID 2283498)
Outline: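 Differentiated human HepaRG cells, plated 48 h then switched to serum-free induction medium, were exposed in duplicate for 48 h to 8 half-log concentrations topping at 100 uM in 0.5% DMSO. GCLC mRNA was quantified by qRT-PCR against ACTB, GAPDH and POLR2A.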

[12] = read-out: Glutamate-cysteine ligase regulatory (GCLM), GCLM (gene 2730); experiment: LTEA_HepaRG_GCLM: Life Technologies and Expression Analysis (LTEA) Assay for Glutamate-cysteine ligase regulatory (GCLM) using HepaRG (AID 2283500)
Outline: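 Differentiated HepaRG cells exposed 48 h in serum-free induction medium to eight half-log concentrations up to 100 uM (0.5% DMSO). GCLM mRNA by TaqMan qRT-PCR, normalized to ACTB, GAPDH and POLR2A; bidirectional fit versus DMSO.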

[13] = read-out: Glutathione S-transferase M3 (GSTM3), GSTM3 (gene 2947); experiment: LTEA_HepaRG_GSTM3: Life Technologies and Expression Analysis (LTEA) Assay for Glutathione S-transferase M3 (GSTM3) using HepaRG (AID 2283501)
Outline: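 GSTM3 transcript levels came from Fluidigm TaqMan qRT-PCR normalized to three housekeeping genes, fitted in both directions against DMSO. HepaRG cultures received chemicals for 48 h in serum-free induction medium (0.5% DMSO), 8 half-log concentrations up to 100 uM, duplicate.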

[14] = read-out: Heat shock 70 kDa protein 1 (HSPA1A), gene 3303; experiment: LTEA_HepaRG_HSPA1A: Life Technologies and Expression Analysis (LTEA) Assay for Heat shock 70 kDa protein 1 (HSPA1A) using HepaRG (AID 2283502)
Outline: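 Human HepaRG cells in serum-free induction medium were exposed in duplicate for 48 h to 8 half-log concentrations, highest 100 uM, in 0.5% DMSO. HSPA1A mRNA read by TaqMan qRT-PCR, normalized to ACTB, GAPDH, POLR2A, fitted bidirectionally against DMSO.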

[15] = read-out: Hypoxia-inducible factor 1-alpha (Homo sapiens) (UniProt Q16665); experiment: LTEA_HepaRG_HIF1A: Life Technologies and Expression Analysis (LTEA) Assay for Hypoxia-inducible factor 1 (HIF1A) Trancription factor using HepaRG (AID 2283503)
Outline: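 Differentiated HepaRG cells in serum-free induction medium exposed 48 h, in duplicate, to 8-point half-log series from 100 uM in 0.5% DMSO. HIF1A mRNA measured by TaqMan qRT-PCR, normalized to ACTB/GAPDH/POLR2A, fitted bidirectionally versus DMSO.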

[16] = read-out: 3-Hydroxy-3-Methylglutaryl-CoA Synthase 2 (HMGCS2), HMGCS2 (gene 3158); experiment: LTEA_HepaRG_HMGCS2: Life Technologies and Expression Analysis (LTEA) Assay for 3-Hydroxy-3-Methylglutaryl-CoA Synthase 2 (HMGCS2) using HepaRG (AID 2283504)
Outline: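 Readout is HMGCS2 transcript by qRT-PCR, housekeeping-normalised (ACTB/GAPDH/POLR2A) and fitted bidirectionally against 0.5% DMSO. Differentiated HepaRG cells received chemicals 48 h, duplicate wells, eight half-log concentrations topping at 100 uM.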

HGF (gene 3082) = experiment: LTEA_HepaRG_HGF: Life Technologies and Expression Analysis (LTEA) Assay for Hepatocyte Growth Facto (HGF) using HepaRG (AID 2283505)
Outline: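 HGF transcript was quantified by TaqMan qRT-PCR against three housekeeping genes after 48 h treatment of HepaRG cells. Exposure ran in duplicate over eight half-log steps topping at 100 uM in 0.5% DMSO vehicle.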

[17] = read-out: growth arrest and DNA damage 45 (GADD45G), GADD45G (gene 10912); experiment: LTEA_HepaRG_GADD45G: Life Technologies and Expression Analysis (LTEA) Assay for growth arrest and DNA damage 45 (GADD45G) using HepaRG (AID 2283499)
Outline: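 GADD45G transcript level by qRT-PCR (housekeeping-normalized: ACTB, GAPDH, POLR2A) after 48 h chemical treatment of a single HepaRG lot in serum-free induction medium; eight-point half-log series up to 100 uM in 0.5% DMSO, duplicates, up- or down-regulation scored.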

Measured: AC50

Chain of Cytochrome P450 3A4 (Homo sapiens) (P08684 whole entry, looked up): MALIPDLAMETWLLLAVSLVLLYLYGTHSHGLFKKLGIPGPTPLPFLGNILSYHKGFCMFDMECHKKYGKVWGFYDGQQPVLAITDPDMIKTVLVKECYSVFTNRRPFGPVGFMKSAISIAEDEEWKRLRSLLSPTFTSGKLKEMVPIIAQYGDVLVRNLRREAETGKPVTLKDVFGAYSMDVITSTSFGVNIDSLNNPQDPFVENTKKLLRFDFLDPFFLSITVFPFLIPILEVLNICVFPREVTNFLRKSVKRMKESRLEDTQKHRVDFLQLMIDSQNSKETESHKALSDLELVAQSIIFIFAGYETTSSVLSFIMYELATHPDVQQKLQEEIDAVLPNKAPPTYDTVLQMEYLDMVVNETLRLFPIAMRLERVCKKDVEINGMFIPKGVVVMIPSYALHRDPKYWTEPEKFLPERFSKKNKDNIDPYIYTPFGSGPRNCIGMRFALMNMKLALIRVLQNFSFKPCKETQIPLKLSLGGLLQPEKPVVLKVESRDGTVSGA
Chain of Cytochrome P450 3A7 (Homo sapiens) (P24462 whole entry, looked up): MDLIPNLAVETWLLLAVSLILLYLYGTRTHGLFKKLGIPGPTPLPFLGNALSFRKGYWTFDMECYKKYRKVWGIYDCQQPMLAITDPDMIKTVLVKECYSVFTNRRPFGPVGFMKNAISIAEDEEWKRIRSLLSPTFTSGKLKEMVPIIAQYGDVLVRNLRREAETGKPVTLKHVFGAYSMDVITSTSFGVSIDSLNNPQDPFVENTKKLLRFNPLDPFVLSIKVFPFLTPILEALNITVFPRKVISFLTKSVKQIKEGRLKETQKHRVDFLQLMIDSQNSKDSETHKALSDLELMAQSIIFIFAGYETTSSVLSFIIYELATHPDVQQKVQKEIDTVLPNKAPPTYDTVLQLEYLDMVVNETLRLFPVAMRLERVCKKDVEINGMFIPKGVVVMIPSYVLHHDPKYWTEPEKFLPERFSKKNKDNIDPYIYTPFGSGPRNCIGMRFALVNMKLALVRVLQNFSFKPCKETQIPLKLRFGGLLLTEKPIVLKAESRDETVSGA
Chain of Hypoxia-inducible factor 1-alpha (Homo sapiens) (Q16665 whole entry, looked up): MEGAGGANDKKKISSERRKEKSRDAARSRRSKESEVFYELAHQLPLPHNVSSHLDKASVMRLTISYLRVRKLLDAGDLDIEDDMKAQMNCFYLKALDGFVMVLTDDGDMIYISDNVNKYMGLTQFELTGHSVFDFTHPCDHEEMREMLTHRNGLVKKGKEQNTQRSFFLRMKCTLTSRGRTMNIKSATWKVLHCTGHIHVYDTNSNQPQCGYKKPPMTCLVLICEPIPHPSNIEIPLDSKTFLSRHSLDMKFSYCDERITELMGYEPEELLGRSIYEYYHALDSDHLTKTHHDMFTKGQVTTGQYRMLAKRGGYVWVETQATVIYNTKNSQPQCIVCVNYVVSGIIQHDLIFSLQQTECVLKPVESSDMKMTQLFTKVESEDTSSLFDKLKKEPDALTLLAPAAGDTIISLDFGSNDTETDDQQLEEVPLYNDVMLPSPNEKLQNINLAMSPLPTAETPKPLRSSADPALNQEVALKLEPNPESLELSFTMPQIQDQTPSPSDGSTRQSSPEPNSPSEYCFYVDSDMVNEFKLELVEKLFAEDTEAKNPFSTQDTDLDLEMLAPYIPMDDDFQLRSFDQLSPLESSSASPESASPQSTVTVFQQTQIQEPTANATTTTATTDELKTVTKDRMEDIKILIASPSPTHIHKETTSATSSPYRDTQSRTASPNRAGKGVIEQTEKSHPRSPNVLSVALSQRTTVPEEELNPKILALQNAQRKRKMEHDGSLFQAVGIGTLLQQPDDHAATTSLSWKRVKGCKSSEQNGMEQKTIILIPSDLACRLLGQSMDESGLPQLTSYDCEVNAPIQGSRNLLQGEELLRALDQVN

O=C(O)c1[nH]n(-c2ccc(S(=O)(=O)O)cc2)c(=O)c1N=Nc1ccc(S(=O)(=O)O)cc1
not listed: [17]
inactive: all other assays above

CC(C)c1cccc(C(C)C)c1NC(=O)NS(=O)(=O)c1cc(C(C)(C)O)co1
active: CYP4A11 (gene 1579) 29.5 µM | [1] 3.54 µM | [7] 43.1 µM | [8] 31.6 µM | [16] 62 µM
not listed: [17]
inactive: all other assays above

CC1=C(C)S(=O)(=O)CCS1(=O)=O
active: CYP4A11 (gene 1579) 89.5 µM | [1] 50 µM | [3] 12 µM | [4] 80.6 µM | [6] 72 µM | [7] 88.1 µM | [8] 50 µM | [9] 92.6 µM | [10] 90.3 µM | [11] 70.6 µM | [12] 0.214 µM | [15] 77.1 µM
inactive: [2] | [5] | CYP3A5 (gene 1577) | [13] | [14] | [16] | HGF (gene 3082)

Oc1ccccc1O
not listed: [14] | [15]
inactive: all other assays above

CCCCCCC(CCCCCCCCCCC(=O)OCC(COC(C)=O)OC(C)=O)OC(C)=O (centres undefined)
inactive: all assays above

CCCCC(CC)CO (centres undefined)
not listed: [14]
inactive: all other assays above

CCN(CC)CCOc1ccc(C(=C(Cl)c2ccccc2)c2ccccc2)cc1
active: CYP4A11 (gene 1579) 19.3 µM | [2] 42 µM | [4] 81.3 µM | [5] 67.8 µM | [8] 13.3 µM | [9] 13.3 µM | [10] 78.6 µM | [12] 78 µM | [16] 29.2 µM
inactive: all other assays above
